# Results: the supplement of paper PMC6555819
# Test system: LXRa homodimer (NR concentration 270 nM)
# Assay: PBM binding z-score (relative to random genomic background probes); higher = stronger binding; sequences stand for … in GC…GCGATTGACAGCGTAGAATGAAGG
# Procedure, shortened: (§1)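 Custom Agilent 4×180K protein-binding microarrays carried double-stranded probes, each with a 34-nt variable region. These regions held direct-repeat seeds, single-nucleotide variants, half-site ablations and random human genomic background sequences. Ligand-free nuclear receptor dimers were incubated on the arrays for 1 h, antibodies against each partner (one per run) detected binding, and scanned fluorescence was regression-normalized. Binding z-scores take the random background probes as reference.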
row,Sequence,PBM binding z-score
1,CGAACTAGGTCAGAACAGGACAGTGAAGGATGAT,-0.0376
2,TCTTGTAGATCAAAGGTTATGAAAGCCGAAGCCT,0.00882
3,CGTCCAAGGTCATAGGAGGTCCGTGAAGACAGAT,0.811
4,TCGCGTAGGTTAGTCGGGGCATTCAGCCAACATA,-0.337
5,ATCTCTAAGTAAGACTCAGTTCAGTGAAGAACGC,0.509
6,CCTACGGGGCCATCAGGTCATTGATATCAACGTT,0.922
7,ACTAGCAGGCCCAGGGTCACTCAAGATTAGTCCG,-0.164
8,AGTCAAAGTTCACTAGGTAACGTACGATTCAGCT,3.55
9,TATACAGGGTCAAAGGCCAGAGGACGAATGTCGA,2.34
10,CCTATTAGTTGACCATAAGGGCAACAGAAGCTCG,0.381
11,GTACCAAGGTGAATAGGTCTTTGATGAGTAGGCG,-0.168
12,AGAATGAGGTTATACGTAGATAAGGGAAGAAAGT,-0.00161
13,CGTCCAAGGTCAAGGTTAGTGAAAGAGACTCGAA,0.37
14,CGTCCAATGTCAGAGAGGTCAGTGAATGCCGAGT,1.37
15,CCTAGCAGGCCAGGCTCACTCAAGCATTTCGCTT,-0.346
16,CAAACTAGGTCACGAAAGGACAAAGTCGAATGAC,1.25
17,TCTTGTAGATCAAGAAGGTTAAGAAAGCCTGAGT,-0.24
18,GGAACGAGGGCATTCGAGTTAATAGCATGGCGAT,-0.476
19,CTACCAAGGTGAACAAGGCCGTTGATTACTATTC,-0.224
20,TCTGCAAGGTCAGTTGGTCAGCTAACGAGCTGCC,-0.037

row,Sequence,PBM binding z-score
1,GCTAGAAGGCCATTTGGGTCACTCAATGACGGGC,-0.572
2,CGTCAAAGTGCAACTAAGGTAACGTAAAGCACGC,-0.122
3,TCATATAGGTAAATGCTTGGTGAAAGTCCGATCT,0.23
4,TTACCAAGGTGAAACGTCGTTGATGCACGCCTTG,-0.246
5,CGTCCAAGGTCATAGGAGGGCAGTGAAGACAGAT,1.55
6,CCTAGCAGGCCAGGGTAACTCAAGCATTTCGCTT,-0.559
7,CATGCAGGGTCAGCTAGGCCAGAGTAGGGACGGC,-0.597
8,TCATATAGGTAGATGCTAGGTGAAAGTCCGATCT,0.165
9,GCTTGTTGATCAAGGTTAAGAAAGACTAAGCTAA,-0.456
10,GCTAGCAGGCCATATGGGTCACTCAATGACGGGC,-0.185
11,CGTCAAAGTTAAACTAAGGTAACGTAAAGCACGC,0.57
12,CCTGCTAGGTCATGGTCAACTAATCTACAGTATG,0.245
13,CAAACTAGGTCAAAGGTGAAAGTCGAGCCAACCA,0.751
14,ATCTCTAGGTAACCAAGTTCATTGAATGCCGAAC,2.71
15,TCTTGTTGGTCAAAGGTCACACACTCGAAATGCG,4.46
16,ATCTCTAGGTAATCAAGTTCAGTGAATGCCGAAC,1.61
17,TCGAGTAGGTTACCAATGGGGCATTGAGCTTTCT,-0.99
18,CGAACTAGGTCAGAACAGGACAGTAAAGGATGAT,-0.0273
19,ATACCAAGGTGATCGTGAGCTCGTTGATACTAAC,-0.322
20,GCTAGCAGGCCACTTGGGTCACTCAATGACGGGC,-0.748

# Test system: LXRb:RXRa (NR concentration 270 nM, RXRa partner concentration 90 nM)
# Assay: as above
# Procedure, shortened: as §1
row,Sequence,PBM binding z-score
1,CGAACTAGGTCAGAACAGGACAGTGAAGGATGAT,0.189
2,TCTTGTAGATCAAAGGTTATGAAAGCCGAAGCCT,2.21
3,CGTCCAAGGTCATAGGAGGTCCGTGAAGACAGAT,3.99
4,TCGCGTAGGTTAGTCGGGGCATTCAGCCAACATA,0.83
5,ATCTCTAAGTAAGACTCAGTTCAGTGAAGAACGC,0.112
6,CCTACGGGGCCATCAGGTCATTGATATCAACGTT,1.91
7,ACTAGCAGGCCCAGGGTCACTCAAGATTAGTCCG,1.69
8,AGTCAAAGTTCACTAGGTAACGTACGATTCAGCT,3.27
9,TATACAGGGTCAAAGGCCAGAGGACGAATGTCGA,4.72
10,CCTATTAGTTGACCATAAGGGCAACAGAAGCTCG,0.601
11,GTACCAAGGTGAATAGGTCTTTGATGAGTAGGCG,0.148
12,AGAATGAGGTTATACGTAGATAAGGGAAGAAAGT,1.56
13,CGTCCAAGGTCAAGGTTAGTGAAAGAGACTCGAA,3.88
14,CGTCCAATGTCAGAGAGGTCAGTGAATGCCGAGT,2.24
15,CCTAGCAGGCCAGGCTCACTCAAGCATTTCGCTT,-0.706
16,CAAACTAGGTCACGAAAGGACAAAGTCGAATGAC,4.08
17,TCTTGTAGATCAAGAAGGTTAAGAAAGCCTGAGT,0.833
18,GGAACGAGGGCATTCGAGTTAATAGCATGGCGAT,0.179
19,CTACCAAGGTGAACAAGGCCGTTGATTACTATTC,0.646
20,TCTGCAAGGTCAGTTGGTCAGCTAACGAGCTGCC,2.09

row,Sequence,PBM binding z-score
1,GCTAGAAGGCCATTTGGGTCACTCAATGACGGGC,0.474
2,CGTCAAAGTGCAACTAAGGTAACGTAAAGCACGC,0.5
3,TCATATAGGTAAATGCTTGGTGAAAGTCCGATCT,0.824
4,TTACCAAGGTGAAACGTCGTTGATGCACGCCTTG,0.141
5,CGTCCAAGGTCATAGGAGGGCAGTGAAGACAGAT,4.12
6,CCTAGCAGGCCAGGGTAACTCAAGCATTTCGCTT,-0.682
7,CATGCAGGGTCAGCTAGGCCAGAGTAGGGACGGC,2.03
8,TCATATAGGTAGATGCTAGGTGAAAGTCCGATCT,0.357
9,GCTTGTTGATCAAGGTTAAGAAAGACTAAGCTAA,0.239
10,GCTAGCAGGCCATATGGGTCACTCAATGACGGGC,0.489
11,CGTCAAAGTTAAACTAAGGTAACGTAAAGCACGC,0.346
12,CCTGCTAGGTCATGGTCAACTAATCTACAGTATG,1.98
13,CAAACTAGGTCAAAGGTGAAAGTCGAGCCAACCA,4.52
14,ATCTCTAGGTAACCAAGTTCATTGAATGCCGAAC,1.66
15,TCTTGTTGGTCAAAGGTCACACACTCGAAATGCG,5.63
16,ATCTCTAGGTAATCAAGTTCAGTGAATGCCGAAC,0.658
17,TCGAGTAGGTTACCAATGGGGCATTGAGCTTTCT,0.479
18,CGAACTAGGTCAGAACAGGACAGTAAAGGATGAT,0.738
19,ATACCAAGGTGATCGTGAGCTCGTTGATACTAAC,0.0963
20,GCTAGCAGGCCACTTGGGTCACTCAATGACGGGC,0.0102
